Experimental findings from PubChem BioAssay (EPA / NIEHS) are described below.

Calls of active or inactive are those of the source. Rule for the calls: active = hit-call score of the fitted dose curve at least 0.9, where 1 is the maximum; inactive = score below 0.9.

Read-out in the experiment: X-box binding protein 1 (XBP1), XBP1 (gene 7494)
Kind of experiment: LTEA_HepaRG_XBP1: Life Technologies and Expression Analysis (LTEA) Assay for X-box binding protein 1 (XBP1) using HepaRG (AID 2283540). The following applies: mRNA level, 48 h; actives raise or lower the signal. Here is the method: LTEA_HepaRG is a cell based, multiplexed-readout assay that uses HepaRG, a human liver cell line, with measurements taken at 48 hours after chemical dosing on a 96-well plate.LTEA_HepaRG_XBP1 is one of 102 assay component(s) measured in the LTEA HepaRG cell culture assay. It is a marker of Diseases associated with XBP1 including Major Affective Disorder 7 and Bipolar Disorder.Data from the assay component LTEA_HepaRG_XBP1 was analyzed into 1 endpoint. This assay endpoint, LTEA_HepaRG_XBP1, was analyzed with bidirectional fitting relative to DMSO as the negative control and baseline of activity. Using a type of inducible reporter, measures of mRNA induction for gain or loss-of-signal activity can be used to understand regulation of transcription factor activity. To generalize the intended target to other relatable targets, this assay endpoint is annotated to the dna binding intended target family, where the subfamily is basic leucine zipper.
A total of 1060 chemcials from the ToxCast library were tested in eight-point concentration-response experiments. Cell culture and cytotoxicity assays were conducted at Thermo Fisher Scientific's Custom Services facility (Madison, WI). A single lot of human HepaRG cells (Thermo Fisher Scientific, Frederick, MD) was used for the cell culture experiments. 96-well format collagen type I coated plates of human HepaRG cells were prepared using established methods. Briefly, cryopreserved HepaRG cells were thawed, plated at a density of approximately 100,000 cells/well in HepaRG Thaw, Plate, and General Purpose media (HPRG770, Thermo Fisher Scientific), and incubated for 48 hours. 0.5% DMSO was selected as vehicle control to balance the requisite need of DMSO in HepaRG cultures to maintain differentiation (for example, baseline metabolism, proportions of hepatocytes vs. cholangiocytes), while enabling further hepatic receptor pathway activation (for example, PXR and CAR) in response to chemical exposure. 48 hours after plating, the culture medium was replaced with HepaRG Serum-Free Incudtion Media. Cells were exposed to each test chemical in duplicate and maintained in CO2 incubators for another 48 hours. Chemical plates were thawed to room temperature and 200x concentrations of treatment groups were prepared. 8-point conentration-reponse curves were made with the highest exposure at 100 uM, followed by half-log dilutions, all in 0.5% DMSO. Each test plate contained variouse controls, induction positive controls (1mM phenobarbital), cytotoxicity positive controls ([…] aflatoxin B1), vehicle controls (0.5% DMSO), and total lysis controls (0.5% DMSO). Cell morphology images were taken using an Essen IncuCyte FLR automated microscope, with six 96-well plates imaged in about 24 minutes. Images were captured and exported and JPEG files. Spent culture media was transfered to black-well plates for the LDH assay, and remaining media was sorted at -80 C for later use. Cells were treated with RLT buffer and frozen until shipped for gene expression analysis. Total RNA was isolated from the cell suspension in 75 uL of Buffer RLT (Qiagen, Germantown, MD 20874) by Quintiles/Expression Analysis (Durham, NC) using a custom isolation procedure. Total RNA from each plate well was transferred to a preamplification plate. Fluidigm's 96.96 Dynamic ArrayTM (Fluidigm, Amsterdam, the Netherlands) technology was used for gene expression analyses by quantitative reverse transcription polymerase chain reaction (qRT-PCR, performed by Quintiles/Expression Analysis, Durham, NC)89. Standard TaqManTM Assays (Applied Biosystems/ThermoFisher Scientific, Foster City, CA) were used to assess the expression of 93 genes selected based on their selectivity and sensitivity to important hepatic receptors known to be modulated by environmental chemicals; importance in human hepatocyte functionality; and hepatotoxicity. […]
Consider `CCOP(=S)(Oc1cnc(C(C)(C)C)nc1)OC(C)C` (stereo not given), for which the AC50 is 50 µM (active).

Take `COc1ccc(C(=CC(=O)N2CCOCC2)c2ccc(Cl)cc2)cc1OC`: the call was inactive.

Turning to `CC(C)N(C(=O)SCC(Cl)=C(Cl)Cl)C(C)C`, the call was inactive.

Turning to `C[N+]1(C)CCCCC1`, the outcome was inactive.

Take `COc1cc(OC)nc(Sc2cccc(Cl)c2C(=O)O)n1`: the result was inactive.

As to `CCCCN(CC)c1c([N+](=O)[O-])cc(C(F)(F)F)cc1[N+](=O)[O-]`, the result was inactive.

Consider `CC(=NC#N)N(C)Cc1ccc(Cl)nc1`, for which the call was inactive.

`C#CCC1=C(C)C(OC(=O)C2C(C=C(C)C)C2(C)C)CC1=O` (stereo not given): the compound was called inactive.

Consider `CCCCSP(=O)(SCCCC)SCCCC`, for which the call was inactive.

Regarding `CCOC(=O)CC(SP(=O)(OC)OC)C(=O)OCC` (stereo not given), the compound was classed as inactive.

Consider `CN(C)[C@@H]1C(=O)C(C(N)=O)=C(O)[C@@]2(O)C(=O)C3=C(O)c4c(O)cccc4[C@@](C)(O)[C@H]3[C@H](O)[C@@H]12`, for which the result was inactive.

As to `CCOP(=S)(OCC)Oc1ccc2c(C)c(Cl)c(=O)oc2c1`, the compound was classed as inactive.

Take `CCOP(=S)(OCC)Oc1cc(C)nc(C(C)C)n1`: the compound was called inactive.

Take `CSC1=N[C@@](C)(c2ccccc2)C(=O)N1Nc1ccccc1`: the call was inactive.

For `CN(C)C(=O)Nc1cccc(C(F)(F)F)c1`, the compound was called inactive.

For the compound `CCC(=O)Nc1ccc(Cl)c(Cl)c1`, the call was inactive.

As for `C#CC(C)(C)NC(=O)c1cc(Cl)cc(Cl)c1`, the compound was classed as inactive.

With `CN(C)NC(=O)CCC(=O)O`, the compound was classed as inactive.

Regarding `O=C(O)c1cc(Oc2ccc(C(F)(F)F)cc2Cl)ccc1[N+](=O)[O-]`, the outcome was inactive.

Regarding `C=C(C)[C@H]1Cc2c(ccc3c2O[C@@H]2COc4cc(OC)c(OC)cc4[C@@H]2C3=O)O1`, the result was inactive.

As for `Nc1nc(N)nc(NC2CC2)n1`, the call was inactive.

`CCOP(=O)(NC(C)C)Oc1ccc(SC)c(C)c1` (stereo not given): the compound was called inactive.

`CC(C)=CC1C(C(=O)OCN2C(=O)C3=C(CCCC3)C2=O)C1(C)C` (stereo not given): the call was inactive.

Consider `CCCOCC(=Nc1ccc(Cl)cc1C(F)(F)F)n1ccnc1`, for which the call was inactive.

With `CCC(CC)Nc1c([N+](=O)[O-])cc(C)c(C)c1[N+](=O)[O-]`, the compound was classed as inactive.

In the case of `CC1=NNC(=O)N(/N=C/c2cccnc2)C1`, the result was inactive.

`COP(=O)(OC)SCn1c(=O)oc2cc(Cl)cnc21`: the compound was called inactive.

Regarding `CNc1cnn(-c2cccc(C(F)(F)F)c2)c(=O)c1Cl`, the call was inactive.

As for `CCCSP(=O)(OCC)SCCC`, the call was inactive.

As for `COP(=O)(NC(C)=O)SC` (stereo not given), the compound was called inactive.

For the compound `CCOP(=O)(SC(C)CC)N1CCSC1=O` (stereo not given), the outcome was inactive.

Consider `CCCSP(=O)(OCC)Oc1ccc(Br)cc1Cl` (stereo not given), for which the compound was classed as inactive.

On to `CC(Oc1cccc(Cl)c1)C(=O)O` (stereo not given), for which the call was inactive.

As for `CCNc1nc(Cl)nc(NC(C)(C)C#N)n1`, the call was inactive.

Consider `CCOP(=O)(OCC)Oc1cc(C)nc(C(C)C)n1`, for which the call was inactive.

For `CCc1cccc(CC)c1N(COC)C(=O)CCl`, the result was inactive.

For the compound `COP(=O)(OC)C(O)C(Cl)(Cl)Cl` (stereo not given), the outcome was inactive.

For the compound `CCc1cccc(C)c1N(C(=O)CCl)C(C)COC` (stereo not given), the result was inactive.

In the case of `Cc1ccn2nc(S(=O)(=O)Nc3c(F)cccc3F)nc2n1`, the outcome was inactive.

For `O=[N+]([O-])c1cc(C(F)(F)F)c(Cl)c([N+](=O)[O-])c1Nc1ncc(C(F)(F)F)cc1Cl`, the result was inactive.
